In all, about 5,500 compounds went through this assay and about 2,000 (36%) were called active. Inconclusive results (about 18%) are left out. No stated cut-off is given here; in the data, active means normalized growth mostly below about 0.91 (no sharp cut-off); inconclusive means no clear call, values can overlap the other calls; inactive means mostly above about 0.92. The list shows a part of the results.
Test: chemical genetic growth profiling, strain panel (AID 1159580);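 further: tested at 20 µM; growth read once vehicle control cultures reached saturation at 30 °C; 1 = growth at the plate median or of vehicle wells; lower values mean less growth of the strain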
Settings: growth OD
[1] = S. cerevisiae deletion strains, locus YAL013W, strain DEP1, active compounds read low
[2] = S. cerevisiae deletion strains, locus YBR229C, strain ROT2, active compounds read low
[3] = S. cerevisiae deletion strains, locus YDL101C, strain DUN1, active compounds read low
[4] = S. cerevisiae deletion strains, locus YDL134C, strain PPH21, active compounds read low
[5] = S. cerevisiae deletion strains, locus YDR150W, strain NUM1, active compounds read low
[6] = S. cerevisiae deletion strains, locus YEL061C, strain CIN8, active compounds read low
[7] = S. cerevisiae deletion strains, locus YGR078C, strain PAC10, active compounds read low
[8] = S. cerevisiae deletion strains, locus YGR229C, strain SMI1, active compounds read low
[9] = S. cerevisiae deletion strains, locus YHR030C, strain SLT2, active compounds read low
[10] = S. cerevisiae deletion strains, locus YHR087W, strain rtc3, active compounds read low
[11] = S. cerevisiae deletion strains, locus YJR043C, strain POL32, active compounds read low
[12] = S. cerevisiae deletion strains, locus YJR075W, strain HOC1, active compounds read low
[13] = S. cerevisiae deletion strains, locus YLR039C, strain RIC1, active compounds read low
[14] = S. cerevisiae deletion strains, locus YLR058C, strain SHM2 (second series), active compounds read low
[15] = S. cerevisiae deletion strains, locus YLR085C, strain ARP6, active compounds read low
[16] = S. cerevisiae deletion strains, locus YLR262C, strain YPT6, active compounds read low
[17] = S. cerevisiae deletion strains, locus YML094W, strain GIM5, active compounds read low
[18] = S. cerevisiae deletion strains, locus YMR219W, strain ESC1, active compounds read low
[19] = S. cerevisiae deletion strains, locus YMR263W, strain SAP30, active compounds read low
[20] = S. cerevisiae deletion strains, locus YNL153C, strain GIM3, active compounds read low
[21] = S. cerevisiae deletion strains, locus YNL298W, strain CLA4 (second series), active compounds read low
[22] = S. cerevisiae deletion strains, locus YNL322C, strain KRE1, active compounds read low
[23] = S. cerevisiae deletion strains, locus YNR030W, strain Alg12, active compounds read low
[24] = S. cerevisiae deletion strains, locus YOL006C, strain TOP1, active compounds read low
[25] = S. cerevisiae deletion strains, locus YPL055C, strain LGE1, active compounds read low
[26] = S. cerevisiae deletion strains, locus YPL241C, strain CIN2, active compounds read low
[27] = S. cerevisiae deletion strains, locus YPR135W, strain CTF4, active compounds read low
[28] = S. cerevisiae deletion strains, locus YCL061C, strain MRC1, active compounds read low

Measured: normalized growth

CC(=O)c1ccc(-c2ccc(C(C)=O)cc2)cc1
inactive: [1] 1 | [2] 0.999 | [3] 1.03 | [4] 1.01 | [5] 1 | [6] 1.01 | [7] 1.02 | [8] 1 | [9] 0.999 | [10] 0.987 | [11] 0.974 | [12] 1.02 | S. cerevisiae deletion strains, locus YKL190W, strain CNB1, active compounds read low 1 | [13] 1.06 | [14] 0.987 | [15] 0.95 | [16] 1.03 | [17] 0.955 | [18] 1.02 | [19] 1 | S. cerevisiae deletion strains, locus YMR307W, strain GAS1, active compounds read low 0.977 | [20] 1.01 | [21] 1.01 | [22] 1.01 | [23] 1.01 | [24] 0.956 | [25] 0.941 | [26] 0.991 | [27] 1.01 | S. cerevisiae strains, strain wild type, active compounds read low 1.03

CCC(=O)c1ccc(-c2ccccc2)cc1
inactive: [1] 0.948 | [2] 0.93 | [3] 0.918 | [4] 0.963 | [5] 0.899 | [7] 0.935 | [8] 0.978 | [10] 0.939 | [12] 0.912 | [14] 0.953 | [17] 0.934 | [18] 0.957 | [19] 0.905 | [22] 0.968 | [23] 0.936 | [25] 0.831 | [26] 0.863
active: [28] 0.904 | [6] 0.895 | [9] 0.502 | [11] 0.912 | [13] 0.765 | [15] 0.631 | [16] 0.727 | [20] 0.924 | [21] 0.821 | [24] 0.568 | [27] 0.58

O=C(CCCCCCCCC(=O)c1ccccc1)c1ccccc1
inactive: [1] 0.996 | [2] 1 | [28] 1.01 | [3] 1.01 | [5] 0.918 | [6] 1.01 | [7] 1.02 | [9] 0.964 | [10] 1.05 | S. cerevisiae deletion strains, locus YJL187C, strain SWE1, active compounds read low 1.02 | [11] 1.01 | [12] 0.987 | [13] 1.04 | [14] 0.998 | [15] 0.998 | [16] 1.04 | [17] 1.01 | [18] 0.999 | [19] 1 | [20] 0.994 | [21] 1.05 | [22] 1 | [23] 1.01 | [24] 1.01 | [25] 0.981 | [26] 1 | [27] 1

— PubChem BioAssay AID1159580 (chemical genetic matrix, 2015)
